This is part of a sample that, as a whole, favours compounds with a hit. Of some 83,000 tested, about 20% had one in any assay.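 How to read the values: 0–100, growth inhibition (40 = 60% inhibited); 0, no net growth; -100 to 0, cell death (-40 = 40% of starting cells died; -100 = all dead).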 Calls of active or inactive are those of the source. Rule for the calls: active = growth percent below 10; inactive = the rest.
Columns and labels:
Experiment in all cases: NCI-60 one-dose screen, 48 h (100 = growth as untreated, 0 = no growth, -100 = all killed)
Settings in all cases: 10 µM unless noted
T-47D breast = test system: T-47D breast
BT-549 breast = test system: BT-549 breast
MDA-MB-435 melanoma = test system: MDA-MB-435 melanoma
SW-620 colon = test system: SW-620 colon
MCF7 breast = test system: MCF7 breast
HCT-116 colon = test system: HCT-116 colon
HCC-2998 colon = test system: HCC-2998 colon
KM12 colon = test system: KM12 colon

Measured: growth

O=C(C1=Cc2cc3ccccc3n2Cc2cnnn21)c1ccc(O)cc1
active: MDA-MB-435 melanoma -7.67%
inactive: T-47D breast 44.9% | BT-549 breast 54.8% | SW-620 colon 28.7% | MCF7 breast 34.3% | HCT-116 colon 46.4% | HCC-2998 colon 83.8% | KM12 colon 29.5%

O=C(CN1CCCCCC1)Nc1nc2ccc(NCc3ccc(Cl)cc3)cc2s1
inactive: T-47D breast 94.7% | BT-549 breast 92.6% | MDA-MB-435 melanoma 100% | SW-620 colon 97.9% | MCF7 breast 84.9% | HCT-116 colon 75.8% | HCC-2998 colon 114% | KM12 colon 96.6%

CN(C)S(=O)(=O)Oc1ccc(-c2sc3cc(OS(=O)(=O)N(C)C)ccc3c2C(=O)c2ccc(OCCN3CCCCC3)cc2)cc1
inactive: T-47D breast 44.8% | BT-549 breast 79.6% | MDA-MB-435 melanoma 78.6% | SW-620 colon 30.5% | MCF7 breast 26.4% | HCT-116 colon 40.8% | HCC-2998 colon 89.2% | KM12 colon 73.7%

Cc1ccc(-c2nc(SCc3nc4cc(Cl)c(Cl)cc4[nH]3)[nH]c(=O)c2C#N)cc1
inactive: T-47D breast 85.4% | BT-549 breast 92.5% | MDA-MB-435 melanoma 105% | SW-620 colon 109% | MCF7 breast 101% | HCT-116 colon 93.1% | HCC-2998 colon 110% | KM12 colon 96.6%

COc1cccc(CCNc2ncnc3c2ncn3Cc2nnc3c4ccccc4c(Cl)nn23)c1
inactive: T-47D breast 48.5% | BT-549 breast 47.8% | MDA-MB-435 melanoma 57.5% | SW-620 colon 57.4% | MCF7 breast 63% | HCT-116 colon 39.6% | HCC-2998 colon 91.9% | KM12 colon 80%

C=CC(=O)Nc1ccc(Oc2nccc(Nc3nnc(-c4ccc(C)cc4)s3)n2)cc1
active: MDA-MB-435 melanoma 0.25%
inactive: T-47D breast 89.2% | BT-549 breast 73.4% | SW-620 colon 49.5% | MCF7 breast 80.6% | HCT-116 colon 94.9% | HCC-2998 colon 110% | KM12 colon 84%

CCN1C2CCC1/C(=C\c1ccc(F)cc1)C(=O)/C2=C/c1ccc(F)cc1
inactive: T-47D breast 45.8% | BT-549 breast 24.9% | MDA-MB-435 melanoma 25% | SW-620 colon 30.4% | MCF7 breast 18.6% | HCC-2998 colon 65.8% | KM12 colon 17.5%
active: HCT-116 colon 7.21%

O=C(CSc1nnc(-c2cc(-c3ccccc3)nc3ccccc23)n1-c1ccccc1)Nc1ccc(C(=O)/C=C/c2ccc(Cl)cc2)cc1
inactive: T-47D breast 73.8% | BT-549 breast 92.4% | MDA-MB-435 melanoma 96.5% | SW-620 colon 93.3% | MCF7 breast 78.5% | HCT-116 colon 86.5% | HCC-2998 colon 100% | KM12 colon 75.4%

Cc1ccc(N2C(=O)CCC2=O)cc1
inactive: T-47D breast 105% | BT-549 breast 80.6% | MDA-MB-435 melanoma 102% | SW-620 colon 96.1% | MCF7 breast 94.6% | HCT-116 colon 92.9% | HCC-2998 colon 108% | KM12 colon 103%

COc1ccc(C(O)c2cc3c(N)c(C(=O)Nc4cccc(Cl)c4C)sc3nc2C)cc1 (stereo not given)
inactive: T-47D breast 30.5% | BT-549 breast 17.7% | SW-620 colon 17.9% | MCF7 breast 17%
active: MDA-MB-435 melanoma -29.5% | HCT-116 colon 6.73% | HCC-2998 colon 5.81% | KM12 colon 6.49%

Cc1n[nH]c2ccc(Br)cc2c1=O
inactive: T-47D breast 94.6% | BT-549 breast 95.7% | MDA-MB-435 melanoma 107% | SW-620 colon 113% | MCF7 breast 108% | HCT-116 colon 98.7% | HCC-2998 colon 107% | KM12 colon 95.9%

Clc1c(Cl)[n+](Cc2ccc3ccccc3c2)cn1Cc1ccc2ccccc2c1
active: T-47D breast -3.8% | BT-549 breast -69.5% | MDA-MB-435 melanoma -31.4% | HCT-116 colon 7.02% | KM12 colon -67.6%
inactive: SW-620 colon 34.4% | MCF7 breast 11.8% | HCC-2998 colon 16%

CN(C)c1ccc(-c2ccc3c(c2)c(-c2ccccc2)nc(=O)n3C)cn1
active: MDA-MB-435 melanoma -11.1%
inactive: T-47D breast 22.1% | BT-549 breast 49.1% | SW-620 colon 26.3% | MCF7 breast 18% | HCT-116 colon 22.1% | HCC-2998 colon 78.2% | KM12 colon 43.2%

C=C(c1ccc(OC)c(/C=C/C(=O)c2ccc3c(c2)OCO3)c1)c1cc(OC)c(OC)c(OC)c1
active: T-47D breast 8.67% | SW-620 colon 5.67% | HCT-116 colon 2.56% | HCC-2998 colon 9.86% | KM12 colon 4.46%
inactive: BT-549 breast 12.7% | MDA-MB-435 melanoma 23.2% | MCF7 breast 16.1%

C/C(Cc1ccc(Cl)cc1)=C(\c1ccc(OCCCN(C)C)cc1)c1ccc(OC(=O)Cc2ccccc2)cc1
inactive: T-47D breast 71.3% | BT-549 breast 117% | MDA-MB-435 melanoma 107% | SW-620 colon 108% | MCF7 breast 57.9% | HCT-116 colon 104% | HCC-2998 colon 107% | KM12 colon 94.7%
